Structures are written as SMILES. Inconclusive results are not listed. Calls of active or inactive are those of the source. Rule for the calls, unless noted: active = hit-call score of the fitted dose curve at least 0.9, where 1 is the maximum; inactive = score below 0.9.

Experiment [1] is described as follows: ACEA_ER_80hr: ACEA Biosciences xCELLigence Real-Time Cell Analysis on Estrogen Receptor Agonism for Proliferation (AID 2282667; active = hit-call score of the fitted dose curve at least 0.9, where 1 is the maximum). The settings on record: T47D proliferation, impedance (xCELLigence), 80 h. In a few lines: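 Real-time impedance growth kinetics of human T-47D breast cells read 80 h after dosing, gain-of-signal fitted relative to DMSO. Compounds: 1:4 serial series, top final concentration 100 uM, n = 2.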

Experiment [2] can be described thus: APR_HepG2_CellCycleArrest_24hr: Apredica 24-hour HepG2 Assay for Cell Cycle Arrest (AID 2282905).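 Note: cell cycle arrest scored as ratio of 2N to 4N nuclear DNA content.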 The settings on record: imaging, actives raise or lower the signal. Summed up:
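Readout: Hoechst 33342 nuclear DNA content by high-content fluorescent imaging, six images/well, 20x. Human HepG2 liver cells, 24 hr compound exposure, 0.39–200 uM, final DMSO 0.5% v/v. Gain or loss fitted relative to DMSO baseline.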

The nature of experiment [3]: APR_HepG2_NuclearSize_24hr: Apredica 24-hour HepG2 Assay for Nuclear Size (AID 2282907). The settings on record: high-content imaging, actives raise or lower the signal. In a few lines: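 Read-out: nuclear diameter from Hoechst 33342 (2 ug/mL) imaging of fixed HepG2 cells, 20x, six fields/well. Compounds ran at 0.39–200 uM for 24 hr, 0.5% DMSO final. Gain or loss was fitted bidirectionally relative to the DMSO baseline.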

The nature of experiment [4]: APR_HepG2_CellLoss_24hr: Apredica 24-hour HepG2 Assay for Cell Loss (AID 2282908).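 For AC50: fit in both directions so a hit may be cell loss or gain.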 The settings on record: high-content imaging. In a few lines:
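Read-out: Hoechst 33342-stained nuclei counted by automated fluorescence imaging after formaldehyde fixation and Triton permeabilization. Ten concentrations, 0.39 to 200 uM, duplicate wells, 0.5% DMSO final. Gain or loss of signal fitted relative to DMSO baseline.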

Experiment [5] is described as follows: APR_HepG2_MitoMembPot_24hr: Apredica 24-hour HepG2 Assay for Mitochondrial Membrane Potential (AID 2282911). The note with it: imaging, actives raise or lower the signal. Summed up:
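Mitochondrial membrane potential imaged via MitoTracker Red CMXRos (250 nM, 30 min pre-fixation) in fixed HepG2 cells with Hoechst nuclear identification. Ten concentrations 0.39–200 uM, 24 h treatment, 0.5% DMSO; CCCP as positive control.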

A short description of experiment [6]: APR_HepG2_MitoMass_24hr: Apredica 24-hour HepG2 Assay for Mitochondrial Mass (AID 2282912). The note with it: high-content imaging, actives raise or lower the signal. In a few lines: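 HepG2, 24 hr dosing, 10 concentrations 0.39–200 uM in duplicate, DMSO 0.5% final. MitoTracker Red CMXRos 250 nM, 30 min pre-fix; 3.7% formaldehyde fix. Imaging-based fluorescence intensity; gain/loss fit vs DMSO baseline.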

A short description of experiment [7]: APR_HepG2_CellLoss_72hr: Apredica 72-hour HepG2 Assay for Cell Loss (AID 2282915). The settings on record: high-content imaging. Summed up: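 Cell number comes from Hoechst 33342-labelled nuclei, imaged at 20x after 3.7% formaldehyde fixation. Dosing was 0.39–200 uM, ten concentrations in duplicate, 0.5% DMSO final, for 72 h. Bidirectional fit relative to DMSO baseline.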

Experiment [8] can be described thus: APR_HepG2_P-H2AX_72hr: Apredica 72-hour HepG2 Assay for H2AX Phosphorylation (AID 2282916).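 Note: phospho-histone H2A.x immunostain intensity per cell marking DNA damage.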 The note with it: imaging, actives raise or lower the signal. Summed up:
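Readout: phospho-H2A.x immunofluorescence (FITC secondary) plus Hoechst nuclear stain, high-content imaging at 20x, six fields/well. HepG2, 72 hr compound exposure, 0.39–200 uM, final DMSO 0.5% v/v. Gain or loss fitted relative to DMSO baseline.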

Experiment [9] in a line: APR_HepG2_MitoticArrest_72hr: Apredica 72-hour HepG2 Assay for Mitotic Arrest (AID 2282918). The note with it: high-content imaging, actives raise or lower the signal. In a few lines: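 High-content imaging of fixed human HepG2 cells after 72 h compound exposure (0.39–200 uM, duplicates, 0.5% DMSO); mitotic arrest scored from phospho-histone H3 and nuclear Hoechst staining relative to DMSO.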

A short description of experiment [10]: APR_HepG2_P-H2AX_24hr: Apredica 24-hour HepG2 Assay for H2AX Phosphorylation (AID 2282920). The settings on record: high-content imaging, actives raise or lower the signal. Summed up:
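High-content imaging of phospho-histone H2A.x immunofluorescence, nuclei counterstained with Hoechst 33342, in fixed HepG2 cells. Compounds ran 0.39–200 uM in duplicate for 24 h, final DMSO 0.5%. Signal change fitted both directions against DMSO.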

Experiment [11] can be described thus: APR_HepG2_StressKinase_72hr: Apredica 72-hour HepG2 Assay for Stress Kinase (AID 2282921). The note with it: HepG2 stress kinase (phospho-c-Jun) imaging, actives raise or lower the signal. Summed up: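 Phospho-c-Jun immunofluorescence measured by high-content imaging at 20x, six fields per well; bidirectional curve fitting against DMSO as baseline. Dosing: 0.39–200 uM, 72 h, 0.5% DMSO final.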

Experiment [12] can be described thus: APR_HepG2_StressKinase_24hr: Apredica 24-hour HepG2 Assay for Stress Kinase (AID 2282922). The note with it: HepG2 stress kinase (phospho-c-Jun) imaging, actives raise or lower the signal. In a few lines: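 High-content imaging of phospho-c-Jun immunofluorescence in fixed, permeabilized HepG2 cells after 24 h dosing. Ten concentrations, 0.39 to 200 uM, run in duplicate at 0.5% v/v DMSO; gain or loss of signal versus DMSO.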

Experiment [13] in a line: APR_HepG2_NuclearSize_72hr: Apredica 72-hour HepG2 Assay for Nuclear Size (AID 2282925). The settings on record: high-content imaging, actives raise or lower the signal. In a few lines:
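Nuclear size was read by high-content imaging of Hoechst 33342 stain after formaldehyde fixation. Compounds ran 72 h on HepG2 at 0.39 to 200 uM, with final DMSO 0.5% v/v. Curves fitted both directions relative to DMSO control.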

A short description of experiment [14]: APR_HepG2_MitoMembPot_72hr: Apredica 72-hour HepG2 Assay for Mitochondrial Membrane Potential (AID 2282917). The settings on record: imaging, actives raise or lower the signal. In a few lines: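 Membrane potential read by MitoTracker Red CMXRos (250 nM, 30 min, pre-fixation) fluorescence imaging of HepG2 after 72 hr exposure. Ten concentrations, 0.39–200 uM, duplicate wells, 0.5% DMSO; fitted in both directions against DMSO baseline.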

Experiment [15] can be described thus: APR_HepG2_p53Act_24hr: Apredica 24-hour HepG2 Assay for p53 Activation (AID 2282913).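 Note: p53 protein immunofluorescence averaged per cell in HepG2 with Hoechst nuclei.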 The note with it: high-content imaging, actives raise or lower the signal. In a few lines: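 Fluorescence imaging of formaldehyde-fixed HepG2 cells labelled for p53 and with Hoechst, 24 h after dosing (0.39–200 uM, duplicate wells, 0.5% v/v DMSO). Signal fitted in both directions relative to DMSO.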

Experiment [16] in a line: APR_HepG2_p53Act_72hr: Apredica 72-hour HepG2 Assay for p53 Activation (AID 2282923).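 Note: average cellular p53 protein immunofluorescence intensity in HepG2 cells.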 The settings on record: high-content imaging, actives raise or lower the signal. In a few lines:
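Readout: p53 immunofluorescence quantified by automated high-content imaging at 20x, six fields per well, nuclei located via Hoechst. Dosing ran 72 hr over ten concentrations from 0.39 to 200 uM; bidirectional curve fitting against DMSO baseline.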

`O=C(O)C(Cl)Cl`: the call in experiment [1], in [2], in [3], in [4], in experiment [5] and in experiment [6] was inactive. In addition, the call in experiment [7], in experiment [8], in experiment [9], in [10], in experiment [11] and in experiment [12] was inactive. For the same compound, the result in experiment [13] was inactive.

In general, AC50 refers to the concentration at which the activity in the assay is half-maximal. Take `CN(C)C(=O)Cl`: in experiment [1], the AC50 is 38.7 µM (active). For the same compound, the outcome in experiment [2], in experiment [3], in [4], in [5], in experiment [6] and in experiment [7] was inactive. Also, the outcome in experiment [8], in [14], in experiment [9], in [10], in [11] and in experiment [12] was inactive. Further, in [13], the result was inactive.

In the case of `c1ccc(OP(Oc2ccccc2)Oc2ccccc2)cc1`, the result in experiment [1], in [2], in experiment [3], in [4], in [5] and in experiment [6] was inactive. The result in [15], in experiment [7], in [8], in experiment [10], in [11] and in [12] was inactive. In addition, the compound was classed as inactive in experiment [16] and in experiment [13]. Also, the AC50 in experiment [9] is 113 µM (active).

Turning to `CC(C)(C)c1ccc(O)cc1`, the AC50 in experiment [1] was 10.5 µM (active). Further, the result in experiment [4], in [5], in experiment [6], in experiment [15], in experiment [7] and in experiment [8] was inactive. Besides, the call in [9], in [10], in experiment [11], in experiment [12] and in [16] was inactive.

For `Nc1ccc(Cl)cc1`, the call in experiment [1], in [2], in [3], in experiment [4], in experiment [5] and in [6] was inactive. The compound was called inactive in experiment [15], in experiment [7], in experiment [8], in experiment [9], in experiment [10] and in [11]. The result in experiment [12], in [16] and in experiment [13] was inactive.

With `ClC(Cl)c1ccccc1`, the compound was called inactive in experiment [1], in [2], in [3], in experiment [4], in experiment [5] and in experiment [6]. Besides, the compound was classed as inactive in experiment [7], in experiment [8], in experiment [9], in experiment [10], in [11] and in [12]. Further, the call in experiment [13] was inactive.

As to `c1ccc2c(c1)Nc1ccccc1S2`, the compound was classed as inactive in experiment [1], in experiment [3], in [4], in experiment [6], in [15] and in experiment [8]. Besides, the compound was classed as inactive in experiment [9], in experiment [10], in experiment [11], in experiment [12], in [16] and in [13]. Also, the values for the AC50 in experiment [2], in [5] and in [7] were 9.76 µM (active), 107 µM (active) and 47 µM (active), respectively.

Turning to `CCCCN(CCCC)SN(C)C(=O)Oc1cccc2c1OC(C)(C)C2`, the result in [1], in experiment [3], in [5], in experiment [11], in experiment [12] and in experiment [13] was inactive. The AC50 was 48.4 µM (active) in [2]; 98 µM (active) in [4]; 92.7 µM (active) in [6]; 56.8 µM (active) in experiment [7]; 59.9 µM (active) in [8]; 54.1 µM (active) in experiment [9]. In addition, the AC50 in experiment [10] is 66.8 µM (active).

Take `CC(C)(C)OOC(C)(C)C`: the call in experiment [1], in [2], in [3], in experiment [4], in experiment [5] and in experiment [6] was inactive. In addition, the call in [15], in experiment [7], in experiment [8], in [9], in [10] and in experiment [11] was inactive. For the same compound, the outcome in experiment [12], in experiment [16] and in experiment [13] was inactive.

As for `CCCN(CCC)c1c([N+](=O)[O-])cc(C(C)C)cc1[N+](=O)[O-]`, the outcome in experiment [1], in [3], in experiment [10], in [11], in [12] and in [13] was inactive. Moreover, the AC50 in [2] is 49 µM (active); in [4] it was 32.6 µM (active); in [5], 55.2 µM (active); in experiment [6], 42.9 µM (active); in experiment [15] it was 52.9 µM (active); in experiment [7] it was 43.1 µM (active). The AC50 in experiment [8] is 52.1 µM (active); in [9], 31.6 µM (active); in [16], 44.1 µM (active).

Turning to `CCOC(=O)c1ccccc1C(=O)OCC`, the compound was classed as inactive in experiment [1], in [2], in [3], in experiment [4], in [5] and in [6]. Besides, the outcome in [15], in experiment [7], in experiment [8], in experiment [9], in experiment [10] and in experiment [11] was inactive. Moreover, the outcome in experiment [12], in [16] and in experiment [13] was inactive.

The values are drawn from PubChem BioAssay (EPA / NIEHS).
